What all share (conditions): mRNA level, 48 h; actives raise or lower the signal
Read-out in assay [1]: Insulin-like growth factor-binding protein 1 (IGFBP1), IGFBP1 (gene 3484)
Briefly: LTEA_HepaRG_IGFBP1: Life Technologies and Expression Analysis (LTEA) Assay for Insulin-like growth factor-binding protein 1 (IGFBP1) using HepaRG (AID 2283508). The method in brief:
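Read-out is qRT-PCR transcript level normalized to three housekeeping genes, fitted in both directions against 0.5% DMSO. Differentiated HepaRG cells received eight half-log concentrations (top 100 uM) in duplicate for 48 h in serum-free induction medium.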

Read-out in assay [2]: Interleukin 6 (IL6), IL6 (gene 3569)
Briefly: LTEA_HepaRG_IL6: Life Technologies and Expression Analysis (LTEA) Assay for Interleukin 6 (IL6) using HepaRG (AID 2283509). In short, it runs like this:
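Changes in IL6 mRNA, up or down relative to 0.5% DMSO controls, were derived from concentration-response curves in human HepaRG cells treated for 48 h at up to 100 uM, with ACTB, GAPDH and POLR2A as normalizers.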

Read-out in assay [3]: Interleukin 6 Receptor (IL6R), IL6R (gene 3570)
The assay is described as follows: LTEA_HepaRG_IL6R: Life Technologies and Expression Analysis (LTEA) Assay for Interleukin 6 Receptor (IL6R) using HepaRG (AID 2283510). In short, it runs like this: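 In this HepaRG screen, test chemicals act on cells for 48 h at up to 100 uM (eight half-log points, duplicate wells). IL6R expression is quantified by qRT-PCR after normalization to ACTB, GAPDH and POLR2A, with DMSO as baseline.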

Read-out in assay [4]: Potassium channel subfamily K member 1 (KCNK1), KCNK1 (gene 3775)
The assay is described as follows: LTEA_HepaRG_KCNK1: Life Technologies and Expression Analysis (LTEA) Assay for Potassium channel subfamily K member 1 (KCNK1) using HepaRG (AID 2283511). The method in brief: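 Human HepaRG cultures receive test chemicals for 48 h in 0.5% DMSO, top concentration 100 uM with half-log dilutions. Induction or suppression of KCNK1 mRNA relative to DMSO is derived by bidirectional fitting of qRT-PCR data.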

Read-out in assay [5]: Keratin 19 (KRT19), KRT19 (gene 3880)
Briefly: LTEA_HepaRG_KRT19: Life Technologies and Expression Analysis (LTEA) Assay for Keratin 19 (KRT19) using HepaRG (AID 2283512). In short, it runs like this:
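KRT19 transcript measured by TaqMan qRT-PCR, referenced to three housekeeping genes, after HepaRG cells received test chemicals for 48 h. Eight half-log concentrations, top 100 uM, 0.5% DMSO vehicle; increases and decreases both fitted.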

Read-out in assay [6]: JUN Transcription Factor, JUN (gene 3725)
The assay is described as follows: LTEA_HepaRG_JUN: Life Technologies and Expression Analysis (LTEA) Assay for JUN Transcription Factor using HepaRG (AID 2283513). The method in brief: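 Gene-expression endpoint: JUN mRNA (qRT-PCR, normalized to three reference genes) in HepaRG cultures treated 48 h with chemicals, duplicate wells, 100 uM maximum with half-log dilutions; bidirectional fitting relative to 0.5% DMSO.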

Read-out in assay [7]: Lipase C (LIPC), LIPC (gene 3990)
Briefly: LTEA_HepaRG_LIPC: Life Technologies and Expression Analysis (LTEA) Assay for Lipase C (LIPC) using HepaRG (AID 2283514). In short, it runs like this: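 In this multiplexed gene-expression screen, human HepaRG cultures received test chemicals for 48 h across eight concentrations with 100 uM highest, in duplicate. Values reflect LIPC mRNA induction or suppression versus DMSO vehicle, from normalized qRT-PCR.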

Read-out in assay [8]: Lipoprotein lipase (LPL), LPL (gene 4023)
Briefly: LTEA_HepaRG_LPL: Life Technologies and Expression Analysis (LTEA) Assay for Lipoprotein lipase (LPL) using HepaRG (AID 2283515). In short, it runs like this: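 Concentration-response testing used half-log steps from 100 uM in 0.5% DMSO on human HepaRG cells, 48 h, duplicate wells. Phenobarbital 1 mM served as induction control; LPL mRNA was normalized to ACTB, GAPDH, POLR2A.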

Read-out in assay [9]: MicroRNA 122 (MIR122), gene 406906
The assay is described as follows: LTEA_HepaRG_MIR122: Life Technologies and Expression Analysis (LTEA) Assay for MicroRNA 122 (MIR122) using HepaRG (AID 2283516). Further: the transcript read is the microRNA miR-122. The method in brief:
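Changes in transcript abundance, up or down relative to 0.5% DMSO vehicle, were scored after 48 h chemical treatment of HepaRG cells (maximum 100 uM). Quantification used TaqMan qRT-PCR normalized to housekeeping genes.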

Read-out in assay [10]: matrix metalloproteinase-10 (MMP10), MMP10 (gene 4319)
Briefly: LTEA_HepaRG_MMP10: Life Technologies and Expression Analysis (LTEA) Assay for matrix metalloproteinase-10 (MMP10) using HepaRG (AID 2283517). In short, it runs like this:
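In differentiated HepaRG cultures kept in 0.5% DMSO, test chemicals act for 48 h over an eight-point range with a top dose of 100 uM. Expression is then quantified by TaqMan RT-PCR against ACTB, GAPDH and POLR2A.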

Read-out in the next assay: MYC, MYC (gene 4609)
Briefly: LTEA_HepaRG_MYC: Life Technologies and Expression Analysis (LTEA) Assay for MYC using HepaRG (AID 2283518). In short, it runs like this: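 MYC transcript changes, up or down relative to 0.5% DMSO, from TaqMan qRT-PCR normalized to three housekeeping genes. Human HepaRG cultures received chemicals for 48 h at eight half-log concentrations up to 100 uM, in duplicate.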

Read-out in assay [11]: matrix metalloproteinase-3 (MMP3), MMP3 (gene 4314)
The assay is described as follows: LTEA_HepaRG_MMP3: Life Technologies and Expression Analysis (LTEA) Assay for matrix metalloproteinase-3 (MMP3) using HepaRG (AID 2283519). The method in brief:
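Human liver HepaRG cultures received chemicals (top concentration 100 uM, 0.5% DMSO) for 48 h in duplicate. MMP3 mRNA induction or loss was then assessed via TaqMan qRT-PCR with housekeeping-gene normalisation.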

Read-out in assay [12]: Paternally Expressed 10 (PEG10), PEG10 (gene 23089)
The assay is described as follows: LTEA_HepaRG_PEG10: Life Technologies and Expression Analysis (LTEA) Assay for Paternally Expressed 10 (PEG10) using HepaRG (AID 2283520).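 On AC50: PEG10 transcript by qRT-PCR normalised to ACTB GAPDH and POLR2A.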 The method in brief: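 After 48 h exposure of differentiated HepaRG cells (0.5% DMSO vehicle, eight concentrations up to 100 uM, duplicates), PEG10 mRNA was measured by TaqMan qRT-PCR. Values were normalised to endogenous control genes and analysed bidirectionally against vehicle.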

Read-out in assay [13]: Protein phosphatase 2A (PPP2R4), PTPA (gene 5524)
Briefly: LTEA_HepaRG_PPP2R4: Life Technologies and Expression Analysis (LTEA) Assay for Protein phosphatase 2A (PPP2R4) using HepaRG (AID 2283522). The method in brief: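 Using HepaRG cultures maintained in 0.5% DMSO, chemicals are tested 48 h at up to 100 uM in duplicate. Induction or suppression of PPP2R4 mRNA, measured by qRT-PCR, is fitted bidirectionally against the vehicle baseline.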

Read-out in assay [14]: Phosphatase and tensin (PTEN), PTEN (gene 5728)
The assay is described as follows: LTEA_HepaRG_PTEN: Life Technologies and Expression Analysis (LTEA) Assay for Phosphatase and tensin (PTEN) using HepaRG (AID 2283523). The method in brief:
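Expression of PTEN is quantified in the human liver line HepaRG following two days of dosing (top concentration 100 uM, half-log dilutions, 0.5% DMSO). Values derive from bidirectional curve fitting relative to DMSO controls.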

Read-out in assay [15]: solute carrier (SLC22A1), SLC22A1 (gene 6580)
Briefly: LTEA_HepaRG_SLC22A1: Life Technologies and Expression Analysis (LTEA) Assay for solute carrier (SLC22A1) using HepaRG (AID 2283524). In short, it runs like this:
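Transcript induction or suppression of SLC22A1 in human HepaRG cultures is scored after 48 h chemical treatment, with DMSO (0.5%) as baseline for bidirectional fitting. Concentrations span eight half-log points topping at 100 uM.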

Read-out in assay [16]: Pyruvate Dehydrogenase Kinase 4 (PDK4), PDK4 (gene 5166)
The assay is described as follows: LTEA_HepaRG_PDK4: Life Technologies and Expression Analysis (LTEA) Assay for Pyruvate Dehydrogenase Kinase 4 (PDK4) using HepaRG (AID 2283525). In short, it runs like this:
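Eight-point, half-log concentration series (max 100 uM, 0.5% DMSO) applied to differentiated HepaRG cells for 48 h in duplicate. Endpoint: PDK4 mRNA induction or repression by qRT-PCR against DMSO baseline.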

Read-out in assay [17]: NAD(P)H dehydrogenase [quinone] 1 (NQO1), NQO1 (gene 1728)
The assay is described as follows: LTEA_HepaRG_NQO1: Life Technologies and Expression Analysis (LTEA) Assay for NAD(P)H dehydrogenase [quinone] 1 (NQO1) using HepaRG (AID 2283526). In short, it runs like this: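 In this assay, gene expression is read by qRT-PCR after 48 h exposure of HepaRG cells to eight concentrations (max 100 uM, half-log) in 0.5% DMSO. Each chemical runs in duplicate, and activity is scored relative to vehicle.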

Read-out in assay [18]: Nuclear factor erythroid 2-related factor 2 (Homo sapiens) (UniProt Q16236)
Briefly: LTEA_HepaRG_NFE2L2: Life Technologies and Expression Analysis (LTEA) Assay for Nuclear factor erythroid 2-related factor 2 (NFE2L2) Transcription Factor using HepaRG (AID 2283527).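 Further: TaqMan qRT-PCR transcript level normalised to ACTB GAPDH and POLR2A housekeeping genes.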 In short, it runs like this:
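Human liver HepaRG line treated in duplicate for 48 h with an eight-point series topping at 100 uM. Gene expression of NFE2L2 by qRT-PCR, bidirectionally fitted against the vehicle control.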

Read-out in assay [19]: Nuclear factor NF-kappa-B p105 subunit (Homo sapiens) (UniProt P19838)
The assay is described as follows: LTEA_HepaRG_NFKB1: Life Technologies and Expression Analysis (LTEA) Assay for Nuclear Factor Kappa B Subunit 1 (NFKB1) using HepaRG (AID 2283521).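 Further: TaqMan qRT-PCR transcript normalised to ACTB GAPDH and POLR2A housekeeping genes.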 In short, it runs like this:
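Differentiated human HepaRG cells in serum-free induction medium with 0.5% DMSO were exposed for 48 h to eight half-log concentrations, top 100 uM, in duplicate. NFKB1 mRNA measured by Fluidigm TaqMan qRT-PCR, normalised to ACTB, GAPDH and POLR2A; bidirectional fit versus DMSO.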

We go through 3 compounds from PubChem BioAssay (EPA / NIEHS).

Calls of active or inactive are those of the source. How the source made its calls: active means hit-call score of the fitted dose curve at least 0.9, where 1 is the maximum; inactive means score below 0.9.

The term AC50 denotes the midpoint of the concentration-response curve, whichever way the signal moves.

Nuclear factor erythroid 2-related factor 2 (Homo sapiens), sequence (Q16236 whole entry, looked up): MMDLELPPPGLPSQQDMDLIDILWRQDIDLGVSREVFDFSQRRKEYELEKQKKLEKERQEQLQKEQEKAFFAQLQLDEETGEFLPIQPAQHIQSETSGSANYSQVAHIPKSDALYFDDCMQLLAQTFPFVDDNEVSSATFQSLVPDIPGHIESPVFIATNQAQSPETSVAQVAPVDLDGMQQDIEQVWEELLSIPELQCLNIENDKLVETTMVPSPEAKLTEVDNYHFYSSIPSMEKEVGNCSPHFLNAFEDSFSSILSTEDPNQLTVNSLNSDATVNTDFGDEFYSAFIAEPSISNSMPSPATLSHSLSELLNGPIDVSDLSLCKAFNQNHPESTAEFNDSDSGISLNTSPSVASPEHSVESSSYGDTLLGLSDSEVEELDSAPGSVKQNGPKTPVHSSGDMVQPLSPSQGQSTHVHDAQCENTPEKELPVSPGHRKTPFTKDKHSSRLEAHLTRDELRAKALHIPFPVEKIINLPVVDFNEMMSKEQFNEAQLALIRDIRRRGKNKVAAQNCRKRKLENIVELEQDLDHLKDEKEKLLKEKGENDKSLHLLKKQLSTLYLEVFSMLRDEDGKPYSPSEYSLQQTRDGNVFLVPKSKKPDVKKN
Nuclear factor NF-kappa-B p105 subunit (Homo sapiens), sequence (P19838 whole entry, looked up): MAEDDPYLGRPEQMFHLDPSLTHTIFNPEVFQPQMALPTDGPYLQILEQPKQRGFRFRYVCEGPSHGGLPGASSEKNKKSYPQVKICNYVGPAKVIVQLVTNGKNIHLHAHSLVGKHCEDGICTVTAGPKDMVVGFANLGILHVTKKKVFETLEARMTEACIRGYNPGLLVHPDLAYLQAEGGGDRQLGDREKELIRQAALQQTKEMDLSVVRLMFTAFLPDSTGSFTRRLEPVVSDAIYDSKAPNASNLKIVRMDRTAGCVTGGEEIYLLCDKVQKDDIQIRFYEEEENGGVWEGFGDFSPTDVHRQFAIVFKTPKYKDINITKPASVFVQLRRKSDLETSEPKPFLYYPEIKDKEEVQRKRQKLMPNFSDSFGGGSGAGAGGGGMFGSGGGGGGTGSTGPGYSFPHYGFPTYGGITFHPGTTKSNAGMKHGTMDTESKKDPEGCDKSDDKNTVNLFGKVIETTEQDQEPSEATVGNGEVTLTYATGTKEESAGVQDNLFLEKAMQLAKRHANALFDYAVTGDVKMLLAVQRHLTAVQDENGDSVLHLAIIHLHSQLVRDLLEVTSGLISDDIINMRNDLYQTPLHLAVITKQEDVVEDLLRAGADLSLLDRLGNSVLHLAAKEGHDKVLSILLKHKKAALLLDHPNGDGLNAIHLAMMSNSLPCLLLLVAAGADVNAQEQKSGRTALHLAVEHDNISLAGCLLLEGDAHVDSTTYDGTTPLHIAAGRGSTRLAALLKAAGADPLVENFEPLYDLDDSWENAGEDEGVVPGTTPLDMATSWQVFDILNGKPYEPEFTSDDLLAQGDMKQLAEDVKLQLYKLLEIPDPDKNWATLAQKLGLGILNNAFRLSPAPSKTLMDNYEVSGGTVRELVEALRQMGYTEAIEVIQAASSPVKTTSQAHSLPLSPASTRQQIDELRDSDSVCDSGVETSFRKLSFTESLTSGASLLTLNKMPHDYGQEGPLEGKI

In the case of `CCC(CC)Nc1c([N+](=O)[O-])cc(C)c(C)c1[N+](=O)[O-]`, the compound was called inactive in assay [1], in assay [2], in [3], in assay [4], in [6] and in assay [7]. Further, the outcome in [8] was “inactive”; in assay [9], “inactive”; in assay [10] it was “inactive”; in the assay with MYC, MYC (gene 4609), “inactive”; in [11], “inactive”; in assay [13], “inactive”. In addition, the outcome in [14], in assay [15], in assay [16], in assay [17] and in [18] was inactive. Also, the AC50 in assay [5] and in assay [12] was 50 µM (active) in each case.
For `CN(C)NC(=O)CCC(=O)O`, the compound was called inactive in assay [1], in assay [2], in assay [3], in assay [4], in assay [5] and in assay [6]. Moreover, the outcome was “inactive” in [8]; “inactive” in [9]; “inactive” in assay [10]; “inactive” with MYC, MYC (gene 4609); “inactive” in assay [11]; “inactive” in [12]. Further, the compound was classed as inactive in assay [19], in assay [13], in assay [14], in [15], in assay [16] and in assay [17]. Moreover, the compound was classed as inactive in [18].
For the compound `COc1cccc(C(=O)NN(C(=O)c2cc(C)cc(C)c2)C(C)(C)C)c1C`, the outcome in assay [1], in assay [2], in assay [3], in assay [4], in assay [5] and in assay [6] was inactive. The outcome in assay [7] was “inactive”; in [8], “inactive”; in [9], “inactive”; in assay [10], “inactive”; with MYC, MYC (gene 4609), “inactive”; in [11] it was “inactive”. For the same compound, the outcome in [12], in assay [13], in assay [14], in assay [17] and in assay [18] was inactive. For the same compound, the AC50 in assay [16] is 69.7 µM (active).
